# Data from PubChem BioAssay AID485344 (National Center for Advancing Translational Sciences (NCATS), 2010).
# The campaign covered roughly 340,000 compounds. About 6,900 (2%) were called active. The list comes from a sample in which actives are over-represented; it also holds similar structures and randomly drawn compounds. A number with no mark means an inactive call. No stated cut-off is given here; in the data, active means inhibition above about 30%; inactive means below that, where a call was filed.
# Biological target: D(2) dopamine receptor (Homo sapiens) (UniProt P14416)
# Sequence (P14416 whole entry, looked up): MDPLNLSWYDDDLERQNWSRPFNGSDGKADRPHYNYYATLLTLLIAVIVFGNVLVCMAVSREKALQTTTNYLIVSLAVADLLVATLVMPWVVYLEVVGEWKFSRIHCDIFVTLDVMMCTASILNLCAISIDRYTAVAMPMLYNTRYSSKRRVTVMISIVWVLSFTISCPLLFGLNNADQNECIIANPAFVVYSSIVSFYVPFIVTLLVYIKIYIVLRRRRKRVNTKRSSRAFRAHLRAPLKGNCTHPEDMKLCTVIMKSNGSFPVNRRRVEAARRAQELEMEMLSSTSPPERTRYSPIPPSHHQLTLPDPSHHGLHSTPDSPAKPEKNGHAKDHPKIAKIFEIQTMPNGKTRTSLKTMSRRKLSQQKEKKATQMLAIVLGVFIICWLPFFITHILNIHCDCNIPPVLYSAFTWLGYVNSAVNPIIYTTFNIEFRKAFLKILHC
# Assay: HTS Assay for Allosteric Antagonists of the Human D2 Dopamine Receptor: Primary Screen for Antagonists; further: 0% is about no effect
# Conditions: HEK293 TREx D2 cells, calcium flux, dopamine EC80; at 10 µM; hits give high values
# Outline: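 Tetracycline-induced HEK293 TREx cells expressing D2 receptor forced-coupled to calcium signalling, loaded with no-wash calcium dye. Compounds added and calcium flux read 180 s, then dopamine added at EC80 and read a further 180 s.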
row,SMILES,inhibition
1,CN1CCN(CCCCOc2ccccc2-c2ccccc2)CC1,69.9% (active)
2,CN(CC(=O)Nc1ccc(F)c(F)c1F)C(=O)C1CC(=O)N(C2CCCC2)C1 (centres undefined),-11.5%
3,COC(=O)Cc1[nH]n(-c2nc3ccccc3s2)c(=O)c1C(C)=Nc1ccc(OC)cc1,12.5%
4,CCOc1ccc(-c2nc(N)ncc2-c2ccccc2OC)c(O)c1,34.9% (active)
5,CCC(C(=O)N1CCN(S(=O)(=O)c2sc(C(=O)O)c(C)c2C(=O)O)CC1)c1ccccc1 (centres undefined),14.8%
6,COc1ccc(F)cc1C(=O)COC(=O)c1n[nH]c(=O)c2ccccc12,-10.9%
7,Cc1cc(NC(=O)CCC2COc3ccccc3O2)no1 (centres undefined),16.6%
8,Cc1ccc2nc(NC(=O)C3CSC4(C)CCC(=O)N34)sc2c1 (centres undefined),-20%
9,CC(C(=O)Nc1ccc(S(=O)(=O)N2CCCC2)cc1)N(C)Cc1ccc(F)cc1 (centres undefined),-65.3%
10,CC1CC(=O)Nc2ccccc2N1C(=O)COc1ccc2cc(Br)ccc2c1 (centres undefined),-5.97%
11,C#CCOCCOCCOCCNc1nc(N2CCN(C(=O)CCCCCCCCCCNC(=O)[C@H]([C@@H](C)CC)n3cc(CCCCN=C(N)N)nn3)CC2)nc(N2CCN(C(=O)CCCCCCCCCCNC(=O)[C@H](CO)n3cc(CCCSC)nn3)CC2)n1,1.17%
12,O=C1C2CCCN2C(=O)N1CCCCN1CCN(c2cccc(C(F)(F)F)c2)CC1 (centres undefined),106% (active)
13,CCOc1c(OC)cc(C2C(C#N)=C(N)Oc3n[nH]c(-c4ccncc4)c32)cc1OC (centres undefined),-9.43%
14,O=C(Cc1ccc(F)cc1)N/N=C/c1ccc2c(c1)OCO2,-1.11%
15,CC(=O)Nc1ccc(S(=O)(=O)N2CCn3cccc3C2C)cc1 (centres undefined),2.61%
16,CCN(CC)S(=O)(=O)c1ccc(CNC(=O)CN2C(=O)NC3(CCc4ccccc43)C2=O)cc1 (centres undefined),-6.28%
17,Cc1sc2nc(CSCC(=O)NC3CCCCC3)[nH]c(=O)c2c1C,7.49%
18,CC1CC(C)CN(CCOc2cccc3ccccc23)C1 (centres undefined),55.1% (active)
19,O=C(Cn1nnc(-c2ccccc2)n1)NC(=O)NC1CCCC1,-8.79%
20,CC(C)CNC(=O)c1cc(-c2ccc(Br)cc2)on1,-7.31%
21,COc1ccc(NC(=O)CSc2nc(C)cs2)cc1,7.3%
22,COC(=O)c1ccc(CSc2nnc(N)s2)o1,-17.4%
23,Fc1ccc(N2CCN(Cc3cnc(Oc4ccc(Br)cc4)s3)CC2)cc1,14.3%

row,SMILES,inhibition
1,Cc1cc(C)nc(SCC(=O)N(C)C)n1,7.94%
2,CCOC(=O)C1CCCN(CCSc2ccc(C)cc2)C1 (centres undefined),43.5% (active)
3,CC1CCCN(CC(O)COCc2ccccc2)C1 (centres undefined),10.7%
4,CCOc1ccccc1C1NC(=O)NC(C)=C1C(=O)OCc1ccco1 (centres undefined),-14.9%
5,CN(Cc1ccccc1Cl)C(=O)C1CCC(=O)N(CCc2cccc(F)c2)C1 (centres undefined),-0.289%
6,NC(=O)c1ccsc1NC(=O)COC(=O)COc1ccc(C=O)cc1,0.0079%
7,CCCCC(=O)NNC(=S)NC(=O)C(c1ccccc1)c1ccccc1,40.2% (active)
8,COC(=O)CNc1nc(Cl)nc(N2CCC(C)CC2)n1,35.9% (active)
9,CC(OC(=O)/C=C/c1ccccc1)C(=O)NC1CCCCC1C (centres undefined),-2.14%
10,Cc1ccccc1C(OCC(O)CN1CCCCC1CCO)c1ccccc1 (centres undefined),-4.51%
11,Cn1nc(C(=O)OCC(=O)N(Cc2ccccc2)C(C)(C)C)c2ccccc2c1=O,-16.5%
12,O=C(NC(=S)N1CCN(Cc2ccccc2)CC1)c1ccccc1,31.2% (active)
13,COc1ccccc1CNC(=O)C1CCN(c2nc3ccccc3o2)CC1,9.79%
14,NC(=O)NC(=O)C(OC(=O)CCNS(=O)(=O)c1ccccc1)c1ccccc1 (centres undefined),12.6%
15,O=C(c1cccs1)N1CCN(Cc2ccc3c(c2)OCO3)CC1,86.6% (active)
16,O=C(CN1CCN(c2ccc(F)cc2)CC1)Nc1ccccc1,-19.8%
17,CN1C(=O)/C(=C\c2ccc(-c3ccccc3)o2)SC1=S,16.2%
18,Cc1ccc(-c2nn(-c3ccccc3)cc2C(=O)NC2CCC(O)CC2)cc1 (centres undefined),11.3%
19,COc1ccc(NC(=O)C(=O)NCC(c2ccco2)N2CCc3ccccc3C2)cc1 (centres undefined),-3.07%
20,C=CCN1C(=O)C(O)(CC(=O)c2ccc(Cl)cc2)c2ccccc21 (centres undefined),0.63%
21,O=C(c1ccc(Cl)c(S(=O)(=O)N2CCCCCC2)c1)N1CCN(c2ccc(O)cc2)CC1,4.16%
22,O=C(C[n+]1ccc2c(c1)nnn2-c1ccccc1)c1ccc(Cl)cc1,35.8% (active)
23,CS(=O)(=O)c1ccc2nc(NC(=O)C3C4C=CC(C4)C3C(=O)O)sc2c1 (centres undefined),-4.77%

row,SMILES,inhibition
1,Cc1ccc(/C=N/NC(=S)Nc2cccc(S(=O)(=O)N(C)C)c2)o1,-10.5%
2,CCC(C)(C)NC(=O)/C=C/c1cc(OC)c(OC)c(S(=O)(=O)N2CCc3ccccc32)c1,40.9% (active)
3,Cc1cc(C(=O)NC2CCN(Cc3ccccc3)CC2)n[nH]1,74.1% (active)
4,CC(OC(=O)c1ccc(S(=O)(=O)N2CCOCC2)cc1)c1ccccc1 (centres undefined),-6.07%
5,CN(C(=O)COC(=O)c1ccc(Br)o1)c1c(N)n(Cc2ccccc2)c(=O)[nH]c1=O,1.2%
6,COc1ccc([C@@H]2[C@@H]3C(=O)N(C(C)(C)C)C(=O)[C@@H]3[C@]3(Cc4ccccc4)C(=O)N(c4cccc(Br)c4)C(=O)N23)cc1,-3.44%
7,COc1ccc(CNC(=O)c2ccc(NS(=O)(=O)c3ccc4[nH]c(=O)[nH]c4c3)cc2)cc1OC,-22.9%
8,O=C(CCc1nc2sc3c(c2c(=O)[nH]1)CCCC3)NCC(=O)Nc1ccccc1Br,11%
9,Cc1ccc2c(CN3CCN(S(=O)(=O)c4ccccc4C(F)(F)F)CC3)cc(=O)oc2c1,-23.9%
10,CC1CN(C2CCCCC2)c2nc3c(c(=O)n(C)c(=O)n3C)n2C1 (centres undefined),38.7% (active)
11,C#CCOCCOCCOCCNc1nc(N2CCN(C(=O)Cn3cc(CCCCN)nn3)CC2)nc(N2CCN(C(=O)[C@H](CCCCN)n3cc(CCC(=O)O)nn3)CC2)n1,-10.9%
12,O=S(=O)(c1ccccc1)N1CCC(c2ccccc2)CC1,0.0462%
13,CC1CC1C(=O)OCC(=O)Nc1cccc(F)c1 (centres undefined),17.3%
14,CCOCCCNCc1ccc(OCc2ccc(F)cc2)c(OC)c1,2.04%
15,O=C(c1ccc(Br)o1)N1CCN(CCOc2ccccc2)CC1,86.3% (active)
16,CCN(c1ccccc1)S(=O)(=O)c1cc(C(=O)NCc2ccccn2)ccc1C,-6.91%
17,Cc1c(C(C)CCCO)oc(=O)c2c1Oc1c(C)c(C(C)C[C@@H](C)O)oc(=O)c1C2 (some centres undefined),17%
18,CC(OC(=O)c1cc2ccccc2o1)C(=O)Nc1ccc(N2CCOCC2)cc1 (centres undefined),8.62%
19,CCC(CC)C(=O)N1CCN(c2cccc(C)c2C)CC1,-16.7%
20,O=C(Nc1ccc(-c2nnc(-c3ccccc3)o2)cc1)C1CCCO1 (centres undefined),-12.9%
21,Cc1ccc(NC(=O)CN(C)C(=O)c2cccc(S(=O)(=O)N3CCCC3)c2)cc1,-2.36%
22,C[C@H](NC(=O)c1ccccc1)C(=O)OCC(=O)c1c[nH]c2ccccc12,-14%
23,Cc1ccc(C)c(NC(=O)COC(=O)CSc2ccccc2)c1,-6.28%

row,SMILES,inhibition
1,CCOc1ccc(NC(=O)CN(C)C(=O)Cn2c(=O)cnc3ccccc32)cc1OCC,6.33%
2,Cc1ccc(S(=O)(=O)N(C)CC(=O)OCC(=O)N2CC(=O)Nc3ccccc32)cc1,36.8% (active)
3,COc1ccc(-c2cc(C(=O)NCCCn3ccnc3)no2)cc1,3.91%
4,COc1ccc2cc1Oc1ccc(cc1)C[C@H]1c3cc(c(OC)cc3CCN1C)Oc1c(O)c(OC)cc3c1[C@H](C2)N(C)CC3,-8.18%
5,CCCCNC(=O)Cn1nc(C)c(S(=O)(=O)N2CCOCC2)c1C,4.53%
6,O=C(Nc1cccc(C(=O)NC2CC2)c1)c1ccc(F)c(S(=O)(=O)N2CCOCC2)c1,-7.88%
7,CCOC(=O)c1ccc(NC(=O)C2CC(=O)Nc3nc4ccccc4n32)cc1 (centres undefined),-12.3%
8,CCCCN(C(=O)C(CCSC)N1C(=O)c2ccccc2C1=O)c1c(N)n(CCC)c(=O)[nH]c1=O (centres undefined),-4.67%
9,O=C(c1ccco1)N1CCN(Cc2cccc(C(F)(F)F)c2)CC1,77.1% (active)
10,Cc1ccc(C(=O)NNC(=O)c2ccc3c(c2)OCCO3)cc1,20.3%
11,CCN(CC)CCn1c2c(c(SCC(=O)Nc3ccc(C(C)C)cc3)nc1=O)CCC2,14.2%
12,CC(=O)c1c(C)[nH]c(C(=O)COc2ccc3c(C)cc(=O)oc3c2)c1C,1.65%
13,C/C=C/c1ccc(OCC(O)CN2CCCCCCC2)c(OC)c1 (centres undefined),-10.5%
14,CC(NCC(=O)Nc1ccccc1C(=O)NC1CC1)c1ccccc1Cl (centres undefined),26.6%
15,O=C(O)c1cccnc1Sc1ncnc2sc3c(c12)CCC3,34.2% (active)
16,CC(C)CN(CC(C)C)C(=O)CN1c2cccc3cccc(c23)S1(=O)=O,-10.2%
17,COc1ccc(CNC(=O)C(=O)N2CCC3(CC2)OCCN3S(=O)(=O)c2ccc(C)cc2)cc1,-3.99%
18,CC(=O)C1=C(C)NC(=O)NC1c1cc(Br)ccc1OCC#N (centres undefined),-0.972%
19,COc1cc(CNCc2ccc(OC)c3ccccc23)cc(OC)c1OC,33% (active)
20,O=C(Nc1ccncc1)c1ccc([N+](=O)[O-])cc1Cl,0.87%
